Our source for the Potency values is PubChem BioAssay (Tox21).

“And” between values parts separate entries of the source, which are not always exact repeats. Identical values can stand only once. Records with an inconclusive call do not appear. Where a call stands in place of a potency, no number is given. The source made the active and inactive calls. Calls come from the whole dose curve; as a rule, active = well fitted curve in the direction sought with a large enough effect in the repeat runs; inconclusive = weak or mixed curves; inactive = no such curve, though single readings can be large; an effect the other way counts as inactive or inconclusive.

The first experiment can be described thus: qHTS RealTime-Glo MT Cell Viability Assay in HEK293 cells - 8 hour (AID 1224887). Note: nearly all actives have a fitted effect of over 50% in size. Note: potency is the fitted concentration of half-maximal effect. Particulars: RealTime-Glo luminescence; series mostly up to 76.8 µM. Put shortly:
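600 cells/well were plated with the nonlytic NanoLuc/prosubstrate reagent, pre-incubated 5 h, then given 23 nL of compound in DMSO. Incubation at 37 C for 40 h, with luminescence from viable-cell-reduced substrate read repeatedly from 0 h.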
(Quantitative high-throughput screening tests each substance at several concentrations.)
In the case of `CC(C)C(=O)Nc1ccc([N+](=O)[O-])c(C(F)(F)F)c1`, the Potency was 22.5 µM (active) and 21.9 µM (active) and 9.52 µM (active).
For the compound `CN(N=O)C(=O)N[C@@H]1[C@@H](O)[C@H](O)[C@@H](CO)O[C@@H]1O`, the Potency result is “inactive”.
Still for that read-out and setting: with `COc1ccc2c(c1)c(CC(=O)O)c(C)n2C(=O)c1ccc(Cl)cc1` the entry was “inactive”; with `O=c1[nH]cc(F)c(=O)[nH]1`, “inactive”; with `CC(=O)Nc1c(I)c(NC(C)=O)c(I)c(C(=O)O)c1I`, “inactive”.
`CCCCC1(COC(=O)CCC(=O)O)C(=O)N(c2ccccc2)N(c2ccccc2)C1=O`: the Potency result was “inactive”.
Consider `CCCCOC(=O)c1ccc(O)cc1`, for which the Potency result is “inactive”.
Turning to `O=S1(=O)OC(c2ccc(O)cc2)(c2ccc(O)cc2)c2ccccc21`, the Potency entry was “inactive”.
`NC(=O)c1cccnc1`: the Potency result was “inactive”.
Regarding `CC(=O)C(=O)O`, the Potency result was “inactive”.
Regarding `F[B-](F)(F)F`, the Potency entry was “inactive”.
Consider `Cc1cc(C)nc(NS(=O)(=O)c2ccc(N)cc2)n1`, for which the Potency entry is “inactive”.
For `CN(C)CCOC(c1ccccc1)c1ccccc1`, the Potency entry is “inactive”.
On the same count and under the same terms, with `CCOC(N)=O` the entry was “inactive”.

A further experiment can be described thus: A CellTox Green Cytotoxicity Assay to monitor cytotoxicity in HEK293 cells - 16 hour (AID 1224888). Note: nearly all actives have a fitted effect of over 35% in size. Particulars: CellTox Green fluorescence; series mostly up to 76.8 µM. Put shortly: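 HEK293 cells, 600/well, were preincubated 5 hours and then exposed to compounds at 37 C for up to 40 hours. A cell-impermeant cyanine dye staining dead-cell DNA was read by fluorescence at 0, 8, 16, 24, 32 and 40 h time points.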
Consider `CC(C)C(=O)Nc1ccc([N+](=O)[O-])c(C(F)(F)F)c1`, for which the Potency entry was “inactive”.
As for `CN(N=O)C(=O)N[C@@H]1[C@@H](O)[C@H](O)[C@@H](CO)O[C@@H]1O`, the Potency entry was “inactive”.
For `C=CCc1ccc(O)c(OC)c1`, the Potency result was “inactive”.
Consider `CN(C)C(=O)Nc1ccc(Cl)c(Cl)c1`, for which the Potency entry was “inactive”.
With `O=c1[nH]cc(F)c(=O)[nH]1`, the Potency result is “inactive”.
For the compound `CC(=O)Nc1c(I)c(NC(C)=O)c(I)c(C(=O)O)c1I`, the Potency result was “inactive”.
For `Cc1c(C(=O)O)c(O)cc2c1C(=O)c1c(O)c([C@@H]3O[C@H](CO)[C@@H](O)[C@H](O)[C@H]3O)c(O)c(O)c1C2=O`, the Potency result is “inactive”.
For the compound `Cc1ncc([N+](=O)[O-])n1CCO`, the Potency entry was “inactive”.
Take `CC(=O)C(=O)O`: the Potency result is “inactive”.
With `F[B-](F)(F)F`, the Potency entry was “inactive”.
`Cc1cc(C)nc(NS(=O)(=O)c2ccc(N)cc2)n1`: the Potency entry was “inactive”.
Regarding `CN(C)CCOC(c1ccccc1)c1ccccc1`, the Potency result was “inactive”.
The same measure, in the same setting: the value for `Nc1ccc(S(N)(=O)=O)cc1` was “inactive”; that for `CS(=O)(=O)OCCCCOS(C)(=O)=O` was “inactive”; that for `CCOC(N)=O` was “inactive”.

The next experiment can be described thus: qHTS RealTime-Glo MT Cell Viability Assay in HepG2 cells - 0 hour (AID 1224889). Note: nearly all actives have a fitted effect of over 50% in size. Note: potency is the fitted concentration of half-maximal effect. The note with it: RealTime-Glo luminescence; series mostly up to 76.8 µM. The procedure, abridged:
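qHTS, HepG2, 600 cells/well, RealTime-Glo (NanoLuc + prosubstrate) added with cells; 5 h preincubation; DMSO compound addition; 37 C; luminescence at 0/8/16/24/32/40 h.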
`CC(C)C(=O)Nc1ccc([N+](=O)[O-])c(C(F)(F)F)c1`: the Potency result is “inactive”.
Turning to `CN(N=O)C(=O)N[C@@H]1[C@@H](O)[C@H](O)[C@@H](CO)O[C@@H]1O`, the Potency entry is “inactive”.
Still for that read-out and setting: the value for `NS(=O)(=O)O` was “inactive”; that for `C=CCc1ccc(O)c(OC)c1` was “inactive”.
With `C/C=C/C=C/C(=O)O`, the Potency entry was “inactive”.
Regarding `Cc1ncc([N+](=O)[O-])n1C`, the Potency result was “inactive”.
The same measure, in the same setting: the value for `CN(C)CCOC(C)(c1ccccc1)c1ccccn1` (configuration not stated) was “inactive”; that for `COc1ccc2c(c1)c(CC(=O)O)c(C)n2C(=O)c1ccc(Cl)cc1` was “inactive”.
Regarding `CN(C)C(=O)Nc1ccc(Cl)c(Cl)c1`, the Potency result is “inactive”.
For the compound `O=c1[nH]cc(F)c(=O)[nH]1`, the Potency entry is “inactive”.
For `O=C(O)CC(O)C(=O)O` (configuration not stated), the Potency result is “inactive”.
`CC(=O)Nc1c(I)c(NC(C)=O)c(I)c(C(=O)O)c1I`: the Potency entry is “inactive”.
Take `Cc1c(C(=O)O)c(O)cc2c1C(=O)c1c(O)c([C@@H]3O[C@H](CO)[C@@H](O)[C@H](O)[C@H]3O)c(O)c(O)c1C2=O`: the Potency entry is “inactive”.
For `CCCCC1(COC(=O)CCC(=O)O)C(=O)N(c2ccccc2)N(c2ccccc2)C1=O`, the Potency entry is “inactive”.
On to `Cc1ncc([N+](=O)[O-])n1CCO`, for which the Potency result was “inactive”.
Still for that read-out and setting: with `CCCCOC(=O)c1ccc(O)cc1` the entry was “inactive”; with `O=S1(=O)OC(c2ccc(O)cc2)(c2ccc(O)cc2)c2ccccc21`, 49 µM (active).
Consider `NC(=O)c1cccnc1`, for which the Potency result is “inactive”.
Turning to `CC(=O)C(=O)O`, the Potency result was “inactive”.
Still for that read-out and setting: the value for `O=C1NS(=O)(=O)c2ccccc21` was “inactive”; that for `F[B-](F)(F)F` was “inactive”; that for `CC(C)c1c(C(=O)Nc2ccccc2)c(-c2ccccc2)c(-c2ccc(F)cc2)n1CC[C@@H](O)C[C@@H](O)CC(=O)O` was “inactive”.
As to `Cc1cc(C)nc(NS(=O)(=O)c2ccc(N)cc2)n1`, the Potency result was “inactive”.
Turning to `CN(C)CCOC(c1ccccc1)c1ccccc1`, the Potency entry is “inactive”.
Same read-out and setting: the value for `CCCC[P+](CCCC)(CCCC)CCCC` was “inactive”; that for `C=C(C)C(=O)OCC(C)O` (configuration not stated) was “inactive”; that for `Nc1ccc(S(N)(=O)=O)cc1` was “inactive”.
In the case of `CS(=O)(=O)OCCCCOS(C)(=O)=O`, the Potency result was “inactive”.
As for `CCOC(N)=O`, the Potency entry is “inactive”.

A further experiment in a line: A CellTox Green Cytotoxicity Assay to monitor cytotoxicity in HepG2 cells - 8 hour (AID 1224890). Note: nearly all actives have a fitted effect of over 45% in size. The note with it: CellTox Green fluorescence; series mostly up to 76.8 µM. Put shortly:
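HepG2 cells, 600/well, preincubated 5 h with CellTox Green dye, then exposed to Tox21 compounds in DMSO at 37 C for up to 40 h. Dead-cell DNA fluorescence read at the indicated time point.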
For the compound `CC(C)C(=O)Nc1ccc([N+](=O)[O-])c(C(F)(F)F)c1`, the Potency result is “inactive”.
For the compound `CN(N=O)C(=O)N[C@@H]1[C@@H](O)[C@H](O)[C@@H](CO)O[C@@H]1O`, the Potency entry is “inactive”.
On to `NS(=O)(=O)O`, for which the Potency entry is “inactive”.
On to `C=CCc1ccc(O)c(OC)c1`, for which the Potency result is “inactive”.
For the compound `C/C=C/C=C/C(=O)O`, the Potency entry is “inactive”.
As for `Cc1ncc([N+](=O)[O-])n1C`, the Potency result was “inactive”.
In the case of `CN(C)CCOC(C)(c1ccccc1)c1ccccn1` (configuration not stated), the Potency result is “inactive”.
Turning to `COc1ccc2c(c1)c(CC(=O)O)c(C)n2C(=O)c1ccc(Cl)cc1`, the Potency result is “inactive”.
As for `CN(C)C(=O)Nc1ccc(Cl)c(Cl)c1`, the Potency entry was “inactive”.
With `O=c1[nH]cc(F)c(=O)[nH]1`, the Potency result was “inactive”.
For `O=C(O)CC(O)C(=O)O` (configuration not stated), the Potency result is “inactive”.
For `CC(=O)Nc1c(I)c(NC(C)=O)c(I)c(C(=O)O)c1I`, the Potency result was “inactive”.
Take `Cc1c(C(=O)O)c(O)cc2c1C(=O)c1c(O)c([C@@H]3O[C@H](CO)[C@@H](O)[C@H](O)[C@H]3O)c(O)c(O)c1C2=O`: the Potency entry is “inactive”.
With `CCCCC1(COC(=O)CCC(=O)O)C(=O)N(c2ccccc2)N(c2ccccc2)C1=O`, the Potency entry was “inactive”.
`Cc1ncc([N+](=O)[O-])n1CCO`: the Potency entry is “inactive”.
In the case of `CCCCOC(=O)c1ccc(O)cc1`, the Potency entry is “inactive”.
For the compound `O=S1(=O)OC(c2ccc(O)cc2)(c2ccc(O)cc2)c2ccccc21`, the Potency result is “inactive”.
Still for that read-out and setting: the value for `NC(=O)c1cccnc1` was “inactive”.
As for `CC(=O)C(=O)O`, the Potency result was “inactive”.
For `O=C1NS(=O)(=O)c2ccccc21`, the Potency result was “inactive”.
The same measure, in the same setting: the value for `F[B-](F)(F)F` was “inactive”; that for `CC(C)c1c(C(=O)Nc2ccccc2)c(-c2ccccc2)c(-c2ccc(F)cc2)n1CC[C@@H](O)C[C@@H](O)CC(=O)O` was “inactive”.
Still for that read-out and setting: the value for `Cc1cc(C)nc(NS(=O)(=O)c2ccc(N)cc2)n1` was “inactive”.
With `CN(C)CCOC(c1ccccc1)c1ccccc1`, the Potency result is “inactive”.
Take `CCCC[P+](CCCC)(CCCC)CCCC`: the Potency entry is “inactive”.
For `C=C(C)C(=O)OCC(C)O` (configuration not stated), the Potency entry was “inactive”.
Regarding `Nc1ccc(S(N)(=O)=O)cc1`, the Potency result was “inactive”.
As for `CS(=O)(=O)OCCCCOS(C)(=O)=O`, the Potency result was “inactive”.
For `CCOC(N)=O`, the Potency entry is “inactive”.
